# Compound activity: PubChem BioAssay, several laboratories
# Rows were chosen to be rich in hits. Some 4.8% of all compounds tested hit in one or more screens of this group.
# Calb FLC = C. albicans growth inhibition with fluconazole, primary screen, CaCi-2 strain, Alamar Blue fluorescence. AID 1979, 2009. C. albicans CaCi-2 (fluconazole-resistant clinical isolate) + fluconazole, 48 h. 300,000 compounds, 0.57% hits. growth inhibition, % (concentration not given with the values);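 active means growth inhibition above about 58% in most replicates, limit read from the data, passing the limit was not always enough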;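 further: all wells also contain fluconazole at 8 µg/ml as a sub-toxic cotreatment; 0% = median of DMSO wells and 100% = median of geldanamycin control wells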
# CSC inhib = cancer stem cell viability inhibitors, primary screen, luminescence; inhibition, % at 7.5 µM; 300,000 compounds, 1.1% hits; AID 2717, 2010; cancer stem cell-like cells viability; in the data active means inhibition above about 75%; tested in HMLE shEcad cells
# Beta apoptosis = inhibitors of cytokine-induced beta cell apoptosis, primary screen, luminescence; AID 435005, 2010; INS-1E cytokine-induced death, ATP luminescence, 48 h; percent of positive-control rescue, neutral wells zero; 300,000 compounds, 0.8% hits; protection from apoptosis, % (concentration not given with the values);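 active means Every replicate reaches about 75%, or at least half do and their mean reaches it too, limit read from the data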;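 further: 0% = cytokine-treated negative control wells and 100% = positive control rescue; higher means more ATP so stronger rescue from cytokine killing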
# MPTP inh = mitochondrial permeability transition pore inhibitors, primary screen, biochemical, isolated mouse mitochondria, absorbance; Ca2+ swelling absorbance, 30 min; inhibition, % at 10 µM; 360,000 compounds, 1.4% hits; AID 602449, 2012;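 active means inhibition of 50% or more, scaled per plate between neutral and stimulator controls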;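 further: 0% = DMSO wells given calcium and 100% = 1 mM EGTA wells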
# Mdm2 MdmX PPI = inhibitors of human Mdm2-MdmX association, primary screen, cell-based, luminescence, split luciferase, SaOS-2, uHTS; 330,000 compounds, 3% hits; inhibition, % at 8 µM; SaOS-2 split-luciferase Mdm2/MdmX complementation;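 active means inhibition of at least 50% at 8 µM in the primary screen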
# Target sequence (O15151 whole entry, looked up): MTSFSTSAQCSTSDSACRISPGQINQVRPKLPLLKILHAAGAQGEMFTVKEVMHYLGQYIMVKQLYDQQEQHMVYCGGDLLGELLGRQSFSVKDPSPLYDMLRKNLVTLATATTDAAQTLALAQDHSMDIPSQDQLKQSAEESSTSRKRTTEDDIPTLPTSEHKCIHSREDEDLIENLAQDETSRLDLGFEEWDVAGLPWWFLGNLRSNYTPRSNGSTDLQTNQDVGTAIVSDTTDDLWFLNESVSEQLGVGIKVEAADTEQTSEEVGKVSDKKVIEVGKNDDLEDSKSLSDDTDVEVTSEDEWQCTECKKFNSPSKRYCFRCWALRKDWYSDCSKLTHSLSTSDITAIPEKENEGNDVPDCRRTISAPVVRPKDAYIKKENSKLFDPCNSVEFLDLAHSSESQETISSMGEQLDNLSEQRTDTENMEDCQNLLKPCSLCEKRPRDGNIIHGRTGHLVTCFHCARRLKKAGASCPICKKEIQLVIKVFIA
# Target sequence (Q00987 whole entry, looked up): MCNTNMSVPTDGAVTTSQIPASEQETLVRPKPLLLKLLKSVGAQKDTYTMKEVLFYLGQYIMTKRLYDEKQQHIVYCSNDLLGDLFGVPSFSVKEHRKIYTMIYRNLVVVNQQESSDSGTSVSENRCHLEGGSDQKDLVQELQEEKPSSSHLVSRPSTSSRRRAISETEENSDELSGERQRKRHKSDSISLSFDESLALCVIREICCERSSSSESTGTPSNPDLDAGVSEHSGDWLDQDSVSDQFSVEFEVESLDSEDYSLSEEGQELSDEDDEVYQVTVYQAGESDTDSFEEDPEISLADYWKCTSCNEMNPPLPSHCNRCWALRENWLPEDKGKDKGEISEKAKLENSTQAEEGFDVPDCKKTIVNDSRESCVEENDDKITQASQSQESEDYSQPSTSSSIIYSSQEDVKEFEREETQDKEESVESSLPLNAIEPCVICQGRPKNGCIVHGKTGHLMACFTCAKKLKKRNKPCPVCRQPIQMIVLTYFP
# Mdm2 MdmX conf = Mdm2-MdmX complex disruptors, retested hits, confirmation, luminescence, single concentration. inhibition, % at 8 µM. shares compounds with Mdm2 MdmX PPI. 10,000 compounds, 55% hits. Mdm2-MdmX binding, luminescent assay; in the data active means inhibition above about 40%
# Full FLuc ctr = full-length luciferase signal inhibition, confirmation, counter-screen for Mdm2/MdmX interaction inhibitor project, cell-based, single concentration, SaOS-2. shares compounds with Mdm2 MdmX PPI. SaOS-2 full-length luciferase counterscreen, luminescence. inhibition, % at 8 µM. 6,200 compounds, 77% hits. AID 504607, 2011;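 active means mean inhibition at 8 µM reaching about 37%, which flags the compound as non-specific, limit read from the data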;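 further: p53-null SaOS-2 cells with luciferase driven by a doxycycline-inducible promoter; compound on cells about two nights before reading with doxycycline added after day one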
# Rh123 counter = fluorescence retest of MPTP screen hits in isolated mitochondria, single concentration | shares compounds with MPTP inh | AID 624504, 2012 | 5,000 compounds, 78% hits | inhibition, % at 10 µM | membrane potential, Rhodamine 123 fluorescence; in the data active means inhibition above about 22%;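 further: 0% = DMSO vehicle and 100% = positive control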
# MPTP swell DR = mitochondrial permeability transition pore inhibitors, dose response, biochemical, absorbance, uHTS hits; isolated mitochondria swelling; shares compounds with MPTP inh; 780 compounds, 58% hits; IC50, µM; in the data active means IC50 below about 20 µM
# MPTP cs DR = fluorescent counter-screen in isolated mitochondria, dose response, counter-screen for MPTP inhibitor project, biochemical, fluorescence, uHTS hits. shares compounds with MPTP inh. isolated mitochondria counterscreen, fluorescence read-out. IC50, µM. 780 compounds, 49% hits. AID 651564, 2012; in the data active means IC50 below about 80 µM
# An asterisk follows results filed as active; i = inactive; / = no result given; ! = not confirmed by another sample.
SMILES,Calb FLC,CSC inhib,Beta apoptosis,MPTP inh,Mdm2 MdmX PPI,Mdm2 MdmX conf,Full FLuc ctr,Rh123 counter,others
Cc1ccccc1Oc1ccc(NC(=O)C2CC=CCC2C(=O)O)cc1 (configuration not stated),13.6,-7.6,-2.0,-0.1,-13.4,/,/,/,
O=C(NC(=S)Nc1cc(-c2nc3ccccc3[nH]2)ccc1Cl)c1ccc2c(c1)OCO2,1.7,94.1*,88.8*,57.3*,100.5*,70.8*,70.3*,38.6*,
CCn1cc(C(=O)NC2CCCc3c2cnn3-c2cccc(C)c2C)cn1 (configuration not stated),0.3,-2.1,/,87.3*,84.0*,92.5*,36.8*,104.2*,
Cc1ccc(S(=O)(=O)n2cnc3cc([N+](=O)[O-])ccc32)cc1C,-6.8,6.3,-4.1,-2.9,3.3,/,/,/,
O=C(CC(c1ccccc1)C1CCCCC1=O)c1ccccc1 (configuration not stated),/,/,/,-0.7,/,/,/,/,
CN1CCN(CCCN2c3ccccc3Sc3ccc(Cl)cc32)CC1,/,93.7*!,3.0,91.9*,54.1*,31.9,/,-18.6,
CCCCc1ccc(C2C3=C(CC(C)(C)CC3=O)NC3=C2C(=O)c2ccccc23)cc1 (configuration not stated),-1.1,25.8,-1.8,70.7*,55.1*,22.6,/,52.6*,
NCC(c1ccccc1)c1c[nH]c2ccccc12 (configuration not stated),-2.1,-5.0,-10.2,-1.0,1.9,/,/,/,
Cc1cc(Nc2ccccc2)nc(NCc2ccccc2)n1,97.1*,34.4,101.2*,90.1*,53.3*,36.6,58.7*,91.8*,
CC1CN(C(=O)c2ccccc2OCc2ccccc2Cl)CC(C)O1 (configuration not stated),/,/,4.0,-0.8,-2.6,/,/,/,
COc1ccc2cc1Oc1ccc(cc1)C[C@H]1c3cc(c(OC)cc3CCN1C)Oc1c(OC)c(OC)cc3c1[C@H](C2)N(C)CC3,/,-6.0,5.3,77.2*,100.4*,99.5*,51.5*,-12.9,
COC(=O)[C@@]12C[C@@H](CC(=O)NCC3CCCCC3)C(=O)N(CCc3ccc(OC)c(OC)c3)C1=CCC(C)(C)C2,/,/,/,-1.7,/,/,/,/,
Cc1ccc(SCCc2cc[n+](CC(=O)c3ccccc3)cc2)cc1,14.2,25.7,-11.7,1.1,3.6,/,/,/,
CCOC(=O)c1c(NC(=O)C(NCCN(C)C)c2ccccc2)sc2c1CCCC2 (configuration not stated),-15.2,27.4,23.8,81.4*,94.2*,37.1,68.6*,-11.3,
O=C(COc1ccc2c(-c3ccccc3)cc(=O)oc2c1)Nc1cccnc1,2.8,-6.1,-3.9,85.2*,67.6*,42.5*,82.4*,86.6*,
COc1ccc(Oc2ccc(/C=C/C(=O)c3ccc(O)cc3)cc2[N+](=O)[O-])cc1,-6.6,94.0*,9.8,87.6*,97.5*,32.8,/,66.0*,
COC(=O)C1=C(C)N(Cc2ccccc2)C(=NCc2cccc(Cl)c2)N[C@H]1c1cccc(F)c1,/,134.2*,98.2*,85.7*,100.5*,59.9*,10.6,-9.5,
CCOC(=O)[C@]12CCC=C1N(Cc1ccc3c(c1)OCO3)C(=O)[C@H](CC(=O)N1CCSCC1)C2,/,/,/,-1.5,/,/,/,/,
CCSc1ccc2c(c1)N(CCCN1CCN(C)CC1)c1ccccc1S2,/,77.5*,7.7,95.7*,60.3*,21.2,/,-20.0,
O=C(NCc1ccccc1Cl)c1csc(COCCO)n1,/,/,/,-1.9,/,/,/,/,
c1ccc(-[n+]2nc(Nc3cccc4ccccc34)sc2-c2c3ccccc3cc3ccccc23)cc1,/,6.0,116.7*,97.5*,64.8*,80.2*,23.6,92.8*,
COc1cccc(CNC(=O)[C@@H]2CCCN2C(=O)[C@@H]2CCCN2C(=O)c2ccc(Cl)cc2)c1,/,/,/,-1.7,/,/,/,/,
O=C(Cc1ccc(F)cc1)Nc1cccc(-c2cn3c(n2)SCC3)c1,6.8,9.7,3.3,0.4,16.8,/,/,/,
CN(C)CCCNc1ncnc2c1c(-c1ccccc1)cn2-c1ccccc1,-2.4,14.7,2.2,59.4*,61.3*,42.4*,89.3*,-5.8,MPTP swell DR=i;MPTP cs DR=>80
CC1CN(S(=O)(=O)c2ccc(C(=O)Nc3nc(-c4cc5ccccc5o4)cs3)cc2)CC(C)O1 (configuration not stated),-11.2,28.7,54.5,88.0*,76.1*,19.9,/,19.0,MPTP swell DR=i;MPTP cs DR=<2.5*
SMILES,Calb FLC,CSC inhib,Beta apoptosis,MPTP inh,Mdm2 MdmX PPI,Mdm2 MdmX conf,Full FLuc ctr,Rh123 counter,others
c1ccc(C[C@H]2CNCCN2CCc2cccc3ccccc23)cc1,-3.8,-2.2,3.6,42.1,14.2,/,/,/,
O=c1c2ccccc2nc(N/N=C/c2c(O)ccc3ccccc23)n1O,106.1*,111.6*,98.1*,52.3*,71.2*,68.4*,35.9,-19.4,
O=C(CCCOc1ccc(Br)cc1)NCCc1ccc(OC(F)F)cc1,3.0,-5.2,-1.9,-1.0,-1.6,/,/,/,
Cc1cc(NCCCCO)n2c(nc3ccccc32)c1C#N,-15.0,-6.9,9.3,-0.7,8.1,/,/,/,
CCN1/C(=C/C(C)=C/c2sc3ccccc3[n+]2CC)Sc2ccccc21,103.1*,143.8*,110.2*,198.7*,97.4*,100.2*,15.4,67.8*,
CCC(C)NCC(=O)Nc1ccc(-c2nc3cc(NC(=O)CNC(C)CC)ccc3o2)cc1 (configuration not stated),/,19.2,-1.4,73.5*,100.4*,41.8*,35.6,-4.7,MPTP swell DR=16.4*;MPTP cs DR=35.8*
O=C(NC1CCCC1)c1sc(=S)n2c1[nH]c(=O)c1ccccc12,20.4,57.6,5.5,87.4*,56.9*,9.2,/,97.4*,
CC(C)Nc1ccc(Nc2ccnc3cc4ccccc4cc23)cc1,-0.5,108.0*,125.3*,68.4*,95.3*,100.4*,51.4*,69.7*,
Oc1c(N=Nc2ccccn2)ccc2ccccc12,-2.5,99.2*,95.9*,53.7*,91.0*,46.0*,46.4*,-52.2,
CCc1ccc(-c2nc(CN3CCC(C(=O)N4CCN(c5ccccn5)CC4)CC3)c(C)o2)cc1,/,/,0.7,1.4,26.8,/,/,/,
